Hit rate of the full screen: of about 5,500 compounds, about 2,000 (36%) were called active. Not shown: some 18% with an inconclusive outcome. Rule as the data show it: active = normalized growth mostly below about 0.91 (no sharp cut-off); inconclusive = no clear call, values can overlap the other calls; inactive = mostly above about 0.92. The list shows a part of the results.
Assay: chemical genetic growth profiling, strain panel (AID 1159580);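 also: tested at 20 µM; growth read once vehicle control cultures reached saturation at 30 °C; 1 = growth at the plate median or of vehicle wells; lower values mean less growth of the strain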
Details: growth OD
[1] = S. cerevisiae deletion strains, locus YDL101C, strain DUN1, active compounds read low
[2] = S. cerevisiae deletion strains, locus YHR030C, strain SLT2, active compounds read low
[3] = S. cerevisiae deletion strains, locus YJL095W, strain BCK1, active compounds read low
[4] = S. cerevisiae deletion strains, locus YOR061W, strain CKA2, active compounds read low

Measured: normalized growth

CCC(C)c1ccccc1NC(=O)c1cc2cccc([N+](=O)[O-])c2[nH]1 (configuration not stated)
active: [2] 0.543 | S. cerevisiae deletion strains, locus YHR079C, strain IRE1, active compounds read low 0.219 | [3] 0.266 | S. cerevisiae deletion strains, locus YLR113W, strain HOG1, active compounds read low 0.656 | S. cerevisiae deletion strains, locus YPL256C, strain CLN2, active compounds read low 0.785
inactive: S. cerevisiae deletion strains, locus YAR019C, strain CDC15, active compounds read low 0.932 | S. cerevisiae deletion strains, locus YBL105C, strain PKC1, active compounds read low 0.914 | S. cerevisiae deletion strains, locus YBR135W, strain CKS1, active compounds read low 0.912 | S. cerevisiae deletion strains, locus YBR136W, strain MEC1, active compounds read low 0.923 | S. cerevisiae deletion strains, locus YBR160W, strain CDC28, active compounds read low 0.924 | S. cerevisiae deletion strains, locus YDL017W, strain CDC7, active compounds read low 0.928 | S. cerevisiae deletion strains, locus YDL028C, strain MPS1, active compounds read low 0.92 | [1] 0.949 | S. cerevisiae deletion strains, locus YDL108W, strain KIN28, active compounds read low 0.921 | S. cerevisiae deletion strains, locus YDL132W, strain cdc53, active compounds read low 0.896 | S. cerevisiae deletion strains, locus YDL214C, strain PRR2, active compounds read low 0.904 | S. cerevisiae deletion strains, locus YDR052C, strain DBF4, active compounds read low 0.965 | S. cerevisiae deletion strains, locus YDR054C, strain cdc34, active compounds read low 0.957 | S. cerevisiae deletion strains, locus YDR226W, strain ADK1, active compounds read low 0.936 | S. cerevisiae deletion strains, locus YDR477W, strain SNF1, active compounds read low 0.792 | S. cerevisiae deletion strains, locus YER123W, strain YCK3, active compounds read low 0.851 | S. cerevisiae deletion strains, locus YER133W, strain GLC7, active compounds read low 0.893 | S. cerevisiae deletion strains, locus YFL009W, strain cdc4, active compounds read low 0.906 | S. cerevisiae deletion strains, locus YFL029C, strain CAK1, active compounds read low 0.925 | S. cerevisiae deletion strains, locus YFR003C, strain YPI1, active compounds read low 0.93 | S. cerevisiae deletion strains, locus YFR019W, strain FAB1, active compounds read low 0.978 | S. cerevisiae deletion strains, locus YFR028C, strain CDC14, active compounds read low 0.967 | S. cerevisiae deletion strains, locus YGR040W, strain KSS1, active compounds read low 0.826 | S. cerevisiae deletion strains, locus YGR052W, strain FMP48, active compounds read low 0.867 | S. cerevisiae deletion strains, locus YGR092W, strain DBF2, active compounds read low 0.7 | S. cerevisiae deletion strains, locus YHR082C, strain KSP1, active compounds read low 0.905 | S. cerevisiae deletion strains, locus YHR205W, strain SCH9, active compounds read low 0.964 | S. cerevisiae deletion strains, locus YIL147C, strain SLN1, active compounds read low 0.916 | S. cerevisiae deletion strains, locus YJL128C, strain PBS2, active compounds read low 0.994 | S. cerevisiae deletion strains, locus YJL157C, strain FAR1, active compounds read low 0.884 | S. cerevisiae deletion strains, locus YJR016C, strain ILV3, active compounds read low 0.911 | S. cerevisiae deletion strains, locus YJR066W, strain TOR1 (second series), active compounds read low 0.905 | S. cerevisiae deletion strains, locus YJR066W, strain TOR1, active compounds read low 0.767 | S. cerevisiae deletion strains, locus YKL048C, strain ELM1, active compounds read low 0.912 | S. cerevisiae deletion strains, locus YKL067W, strain YNK1, active compounds read low 0.897 | S. cerevisiae deletion strains, locus YKL101W, strain HSL1, active compounds read low 0.83 | S. cerevisiae deletion strains, locus YKL193C, strain SDS22, active compounds read low 0.92 | S. cerevisiae deletion strains, locus YKL203C, strain TOR2, active compounds read low 0.783 | S. cerevisiae deletion strains, locus YLR133W, strain CKI1, active compounds read low 0.902 | S. cerevisiae deletion strains, locus YLR403W, strain SFP1, active compounds read low 0.859 | S. cerevisiae deletion strains, locus YML070W, strain DAK1, active compounds read low 0.846 | S. cerevisiae deletion strains, locus YMR001C, strain CDC5, active compounds read low 0.917 | S. cerevisiae deletion strains, locus YMR205C, strain PFK2 (second series), active compounds read low 0.894 | S. cerevisiae deletion strains, locus YMR277W, strain FCP1, active compounds read low 0.921 | S. cerevisiae deletion strains, locus YNL006W, strain LST8, active compounds read low 0.915 | S. cerevisiae deletion strains, locus YNL020C, strain ARK1, active compounds read low 0.905 | S. cerevisiae deletion strains, locus YNL161W, strain CBK1, active compounds read low 0.924 | S. cerevisiae deletion strains, locus YNL183C, strain NPR1, active compounds read low 0.774 | S. cerevisiae deletion strains, locus YNL207W, strain RIO2, active compounds read low 0.905 | S. cerevisiae deletion strains, locus YNL222W, strain SSU72, active compounds read low 0.917 | S. cerevisiae deletion strains, locus YNL307C, strain MCK1 (second series), active compounds read low 0.826 | S. cerevisiae deletion strains, locus YOL078W, strain AVO1, active compounds read low 0.924 | S. cerevisiae deletion strains, locus YOL136C, strain PFK27, active compounds read low 0.869 | [4] 0.818 | S. cerevisiae deletion strains, locus YOR119C, strain RIO1, active compounds read low 0.805 | S. cerevisiae deletion strains, locus YOR231W, strain MKK1, active compounds read low 0.631 | S. cerevisiae deletion strains, locus YOR329C, strain SCD5, active compounds read low 0.917 | S. cerevisiae deletion strains, locus YPL031C, strain PHO85, active compounds read low 0.832 | S. cerevisiae deletion strains, locus YPL153C, strain RAD53, active compounds read low 0.723 | S. cerevisiae deletion strains, locus YPL204W, strain HRR25, active compounds read low 0.834 | S. cerevisiae deletion strains, locus YPL209C, strain IPL1, active compounds read low 0.921 | S. cerevisiae deletion strains, locus YPR025C, strain CCL1, active compounds read low 0.919 | S. cerevisiae deletion strains, locus YPR106W, strain ISR1, active compounds read low 0.958 | S. cerevisiae deletion strains, locus YPR111W, strain DBF20, active compounds read low 0.99 | S. cerevisiae deletion strains, strain NNK1, active compounds read low 0.945 | S. cerevisiae deletion strains, strain TSCII, active compounds read low 0.911

O=C(O)c1cc(=O)c2cc(Cl)ccc2[nH]1
inactive: S. cerevisiae deletion strains, locus YAL013W, strain DEP1, active compounds read low 0.985 | S. cerevisiae deletion strains, locus YBR021W, strain FUR4, active compounds read low 1.03 | S. cerevisiae deletion strains, locus YBR229C, strain ROT2, active compounds read low 1.01 | S. cerevisiae deletion strains, locus YCL029C, strain bik1, active compounds read low 1.01 | S. cerevisiae deletion strains, locus YDL035C, strain GPR1, active compounds read low 1 | S. cerevisiae deletion strains, locus YDL074C, strain BRE1, active compounds read low 0.972 | [1] 1 | S. cerevisiae deletion strains, locus YDL134C, strain PPH21, active compounds read low 1 | S. cerevisiae deletion strains, locus YDL185W, strain tfp1, active compounds read low 1 | S. cerevisiae deletion strains, locus YDL192W, strain arf1, active compounds read low 1.01 | S. cerevisiae deletion strains, locus YDR101C, strain arx1, active compounds read low 1.01 | S. cerevisiae deletion strains, locus YDR150W, strain NUM1, active compounds read low 1.01 | S. cerevisiae deletion strains, locus YDR162C, strain NBP2, active compounds read low 0.988 | S. cerevisiae deletion strains, locus YDR318W, strain mcm21, active compounds read low 1.03 | S. cerevisiae deletion strains, locus YDR388W, active compounds read low 1.01 | S. cerevisiae deletion strains, locus YDR502C, strain sam2, active compounds read low 1 | S. cerevisiae deletion strains, locus YEL061C, strain CIN8, active compounds read low 1 | S. cerevisiae deletion strains, locus YER110C, active compounds read low 1 | S. cerevisiae deletion strains, locus YER155C, strain BEM2, active compounds read low 0.995 | S. cerevisiae deletion strains, locus YER167W, strain BCK2, active compounds read low 1.02 | S. cerevisiae deletion strains, locus YGL078C, strain dbp3, active compounds read low 1 | S. cerevisiae deletion strains, locus YGL086W, strain mad1, active compounds read low 1.01 | S. cerevisiae deletion strains, locus YGL248W, strain PDE1, active compounds read low 1.02 | S. cerevisiae deletion strains, locus YGR078C, strain PAC10, active compounds read low 0.995 | S. cerevisiae deletion strains, locus YGR135W, strain pre9, active compounds read low 0.994 | S. cerevisiae deletion strains, locus YGR229C, strain SMI1, active compounds read low 0.972 | S. cerevisiae deletion strains, locus YGR252W, strain gcn5, active compounds read low 1.04 | [2] 1 | S. cerevisiae deletion strains, locus YHR079C, strain IRE1 (second series), active compounds read low 1.02 | S. cerevisiae deletion strains, locus YHR094C, strain hxt1, active compounds read low 1.01 | S. cerevisiae deletion strains, locus YHR129C, strain ARP1, active compounds read low 1.02 | S. cerevisiae deletion strains, locus YHR200W, strain rpn10, active compounds read low 1.01 | S. cerevisiae deletion strains, locus YIL066C, strain RNR3, active compounds read low 0.997 | S. cerevisiae deletion strains, locus YIL073C, strain SPO22, active compounds read low 1.08 | S. cerevisiae deletion strains, locus YIL125W, strain kgd1, active compounds read low 1.01 | S. cerevisiae deletion strains, locus YIR030C, strain dcg1, active compounds read low 1.01 | [3] 0.994 | S. cerevisiae deletion strains, locus YJL134W, strain LCB3, active compounds read low 1.01 | S. cerevisiae deletion strains, locus YJL168C, strain set2, active compounds read low 1 | S. cerevisiae deletion strains, locus YJL187C, strain SWE1 (second series), active compounds read low 1.01 | S. cerevisiae deletion strains, locus YJR043C, strain POL32, active compounds read low 1.01 | S. cerevisiae deletion strains, locus YJR075W, strain HOC1, active compounds read low 0.983 | S. cerevisiae deletion strains, locus YKL009W, strain mrt4, active compounds read low 1.03 | S. cerevisiae deletion strains, locus YKL068W, active compounds read low 0.996 | S. cerevisiae deletion strains, locus YKL085W, strain MDH1 (second series), active compounds read low 1.02 | S. cerevisiae deletion strains, locus YKL085W, strain MDH1, active compounds read low 1.02 | S. cerevisiae deletion strains, locus YKL190W, strain CNB1, active compounds read low 1 | S. cerevisiae deletion strains, locus YKR001C, strain vps1, active compounds read low 1.01 | S. cerevisiae deletion strains, locus YLR039C, strain RIC1, active compounds read low 1.02 | S. cerevisiae deletion strains, locus YLR058C, strain SHM2, active compounds read low 1.01 | S. cerevisiae deletion strains, locus YLR102C, strain apc9, active compounds read low 1.01 | S. cerevisiae deletion strains, locus YLR262C, strain YPT6, active compounds read low 1.01 | S. cerevisiae deletion strains, locus YLR268W, strain sec22, active compounds read low 1.01 | S. cerevisiae deletion strains, locus YLR330W, strain CHS5, active compounds read low 1 | S. cerevisiae deletion strains, locus YLR342W, strain FKS1 (second series), active compounds read low 1.08 | S. cerevisiae deletion strains, locus YLR371W, strain rom2, active compounds read low 1.02 | S. cerevisiae deletion strains, locus YLR418C, strain cdc73, active compounds read low 0.984 | S. cerevisiae deletion strains, locus YML016C, strain PPZ1, active compounds read low 1 | S. cerevisiae deletion strains, locus YML032C, strain rad52, active compounds read low 1.02 | S. cerevisiae deletion strains, locus YML124C, strain tub3, active compounds read low 1 | S. cerevisiae deletion strains, locus YMR078C, strain ctf18, active compounds read low 1.02 | S. cerevisiae deletion strains, locus YMR223W, strain ubp8, active compounds read low 1.03 | S. cerevisiae deletion strains, locus YMR263W, strain SAP30, active compounds read low 1 | S. cerevisiae deletion strains, locus YMR307W, strain GAS1, active compounds read low 1.03 | S. cerevisiae deletion strains, locus YNL067W, strain RPL9B, active compounds read low 0.994 | S. cerevisiae deletion strains, locus YNL128W, strain TEP1, active compounds read low 0.951 | S. cerevisiae deletion strains, locus YNL153C, strain GIM3, active compounds read low 0.999 | S. cerevisiae deletion strains, locus YNL233W, strain BNI4, active compounds read low 1.01 | S. cerevisiae deletion strains, locus YNL250W, strain rad50, active compounds read low 1.01 | S. cerevisiae deletion strains, locus YNL271C, strain bni1, active compounds read low 1 | S. cerevisiae deletion strains, locus YNL298W, strain CLA4, active compounds read low 1.01 | S. cerevisiae deletion strains, locus YNL307C, strain MCK1, active compounds read low 1.03 | S. cerevisiae deletion strains, locus YNL322C, strain KRE1, active compounds read low 0.998 | S. cerevisiae deletion strains, locus YNR052C, strain pop2, active compounds read low 1.01 | S. cerevisiae deletion strains, locus YOL006C, strain TOP1, active compounds read low 1.03 | S. cerevisiae deletion strains, locus YOL012C, strain htz1 1.31 | S. cerevisiae deletion strains, locus YOL147C, strain pex11, active compounds read low 1.01 | [4] 1 | S. cerevisiae deletion strains, locus YOR069W, strain VPS5, active compounds read low 1.01 | S. cerevisiae deletion strains, locus YOR136W, strain idh2, active compounds read low 1.01 | S. cerevisiae deletion strains, locus YOR144C, strain elg1, active compounds read low 1 | S. cerevisiae deletion strains, locus YOR184W, strain ser1, active compounds read low 1.06 | S. cerevisiae deletion strains, locus YOR316C, strain cot1, active compounds read low 1.01 | S. cerevisiae deletion strains, locus YPL055C, strain LGE1, active compounds read low 0.967 | S. cerevisiae deletion strains, locus YPL241C, strain CIN2, active compounds read low 1 | S. cerevisiae deletion strains, locus YPR119W, strain clb2, active compounds read low 1 | S. cerevisiae deletion strains, locus YPR141C, strain kar3, active compounds read low 1.01 | S. cerevisiae deletion strains, locus YPR163C, strain tif3, active compounds read low 1.01 | S. cerevisiae deletion strains, locus YPR167C, strain met16, active compounds read low 1 | S. cerevisiae deletion strains, strain wtn01, active compounds read low 1.01 | S. cerevisiae strains, strain wild type, active compounds read low 0.988
